These results are taken from PubChem BioAssay (NCI).

The panel holds about 83,000 compounds, 20% with a hit somewhere; the sample as a whole holds those more often.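 48-hour exposure, single concentration, 96-well plates; percent growth endpoint where 0 means no net growth. Active: below 10.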 A number with no mark means an inactive call. Calls of active or inactive are those of the source.

Common to all, as to assay: NCI-60 one-dose screen, 48 h (100 = growth as untreated, 0 = no growth, -100 = all killed)
One assay relates to EKVX NSCLC. Particulars: 10 µM unless noted.
Another assay deals with SN12C renal. Conditions: 10 µM unless noted.
For the next assay, the system named is UO-31 renal. Particulars: 10 µM unless noted.
For another assay, the system named is TK-10 renal. Conditions: 10 µM unless noted.
A further assay has as its system ACHN renal. Particulars: 10 µM unless noted.
The next assay concerns CAKI-1 renal. Conditions: 10 µM unless noted.
Another assay concerns A498 renal. Particulars: 10 µM unless noted.
The test system of another assay is CCRF-CEM leukemia. Particulars: 10 µM unless noted.
The test system of the next assay is MOLT-4 leukemia. Particulars: 10 µM unless noted.
For the next assay, the system named is RPMI-8226 leukemia. Conditions: 10 µM unless noted.
The test system of a further assay is OVCAR-8 ovarian. Conditions: 10 µM unless noted.
The next assay deals with OVCAR-5 ovarian. Conditions: 10 µM unless noted.
For a further assay, the system named is OVCAR-4 ovarian. Conditions: 10 µM unless noted.
The subject of a further assay is SK-OV-3 ovarian. Conditions: 10 µM unless noted.
In the next assay the test system is IGROV1 ovarian. Particulars: 10 µM unless noted.
For another assay, the system named is OVCAR-3 ovarian. Particulars: 10 µM unless noted.
For the next assay, the system named is HS 578T breast. Particulars: 10 µM.
Another assay concerns NCI/ADR-RES ovarian. Particulars: 10 µM unless noted.
A further assay has as its system SK-MEL-2 melanoma. Conditions: 10 µM unless noted.
Another assay deals with SR leukemia. Particulars: 10 µM unless noted.

As for `ClCc1cccc(CSc2ncnc3c2ncn3Cc2cccc(CCl)c2)c1`, the growth was 92.9% in the assay with EKVX NSCLC; 2.77% (active) with SN12C renal; 40.6% with UO-31 renal; 48.4% in the assay on TK-10 renal; 70.1% in the assay on ACHN renal; 96.4% in the assay with CAKI-1 renal. The growth in the assay with A498 renal was 76.2%; in the assay with CCRF-CEM leukemia, 3.41% (active); in the assay with MOLT-4 leukemia it was 5.6% (active); in the assay with RPMI-8226 leukemia, -10.6% (active); with OVCAR-8 ovarian, -16.4% (active); in the assay on OVCAR-5 ovarian, 116%. Also, the growth with OVCAR-4 ovarian is 8.74% (active); in the assay with SK-OV-3 ovarian it was 65.5%; in the assay on IGROV1 ovarian, 14%; in the assay with OVCAR-3 ovarian, 28.4%; with HS 578T breast, 47.7%; in the assay on NCI/ADR-RES ovarian it was -6.49% (active).
For `Cc1cc(C)cc(Nc2cc(C)nc3nc(C(F)(F)F)nn23)c1`, the growth in the assay on SK-MEL-2 melanoma was 22.6%; in the assay on SN12C renal it was 31.9%; with UO-31 renal, 2.04% (active); in the assay with TK-10 renal, 46.1%; in the assay with ACHN renal, 28.6%; in the assay on A498 renal it was 67%. Moreover, the growth was 16.9% in the assay with CCRF-CEM leukemia; 18.4% with MOLT-4 leukemia; 29.6% in the assay on SR leukemia; 40% in the assay on RPMI-8226 leukemia; 17.5% in the assay with OVCAR-8 ovarian; 37.3% with OVCAR-4 ovarian. Moreover, the growth is 47.8% in the assay on SK-OV-3 ovarian, 21.6% with IGROV1 ovarian, 8.97% (active) in the assay with OVCAR-3 ovarian and 71.7% in the assay with HS 578T breast.
Regarding `Cc1ccc(N2C3c4ccccc4N(S(=O)(=O)c4ccc(C)cc4)C2c2ccccc2N3S(=O)(=O)c2ccc(C)cc2)cc1`, the growth with SK-MEL-2 melanoma was 111%; with SN12C renal, 94.9%; with UO-31 renal it was 91.1%; in the assay on TK-10 renal it was 128%; in the assay on ACHN renal it was 95.2%; in the assay on A498 renal, 97%. Also, the growth in the assay with CCRF-CEM leukemia was 89.2%; in the assay with MOLT-4 leukemia, 93.5%; with SR leukemia, 96%; with RPMI-8226 leukemia, 93.1%; in the assay with OVCAR-8 ovarian, 88.9%; in the assay on OVCAR-5 ovarian it was 105%. Moreover, the growth with OVCAR-4 ovarian is 93.9%; with SK-OV-3 ovarian, 106%; in the assay with IGROV1 ovarian, 107%; with OVCAR-3 ovarian, 107%; with HS 578T breast, 99.5%.
Consider `CCc1ccc2c(c1)N(CCO)C1=C(C(=O)OC1)C2c1cccc(Cl)c1` (stereo not given), for which the growth in the assay on EKVX NSCLC was 43%; in the assay on SN12C renal it was 38.7%; with UO-31 renal it was 34.9%; in the assay on TK-10 renal it was 49.9%; in the assay with ACHN renal, 42%; with CAKI-1 renal it was 27.6%. The growth was -1.08% (active) with A498 renal; 10.5% in the assay with CCRF-CEM leukemia; 17.6% with MOLT-4 leukemia; 20.2% with SR leukemia; 20.3% in the assay on RPMI-8226 leukemia; 27% in the assay with OVCAR-8 ovarian. In addition, the growth with OVCAR-5 ovarian is 30.3%; with OVCAR-4 ovarian it was 63.8%; with SK-OV-3 ovarian, 27.2%; in the assay on IGROV1 ovarian, 31.2%; with OVCAR-3 ovarian, -35.9% (active); in the assay on HS 578T breast, 7.46% (active). Besides, in the assay on NCI/ADR-RES ovarian, the growth is 8.16% (active).
`N=C(N)c1ccc(-c2ccc(-c3cc(Cl)cc(Cl)c3)o2)nc1`: the growth was -71.8% (active) in the assay with SK-MEL-2 melanoma; -79.9% (active) in the assay with SN12C renal; -76.6% (active) in the assay with UO-31 renal; -88.5% (active) in the assay with TK-10 renal; -90.6% (active) with ACHN renal; 61.8% in the assay with A498 renal. Besides, the growth is -37.9% (active) with CCRF-CEM leukemia; -55.1% (active) in the assay on MOLT-4 leukemia; -27.4% (active) with SR leukemia; -45.2% (active) in the assay with RPMI-8226 leukemia; -49.4% (active) in the assay on OVCAR-8 ovarian; -62.3% (active) in the assay with OVCAR-5 ovarian. The growth in the assay on OVCAR-4 ovarian was -57.7% (active); in the assay with SK-OV-3 ovarian, -86.5% (active); with OVCAR-3 ovarian it was -95.2% (active); with HS 578T breast it was 83.4%; with NCI/ADR-RES ovarian it was -29.8% (active).
As to `CCOc1cccc(/C=N/NC(=O)c2ccc(Nc3ccnc(C(F)(F)F)c3)cc2)c1O`, the growth with EKVX NSCLC is 15.2%; in the assay with SN12C renal, 40.7%; in the assay on UO-31 renal, -11% (active); in the assay with TK-10 renal it was 28.4%; in the assay with ACHN renal, 3.84% (active); in the assay with CAKI-1 renal it was 13.8%. Also, the growth is -2.13% (active) with A498 renal; -30.8% (active) in the assay on CCRF-CEM leukemia; 31.2% with MOLT-4 leukemia; 68.7% with SR leukemia; -23.6% (active) in the assay with RPMI-8226 leukemia; 24.7% with OVCAR-8 ovarian. Further, the growth in the assay on OVCAR-5 ovarian is 13.9%; in the assay on OVCAR-4 ovarian, 31.3%; in the assay on SK-OV-3 ovarian it was 10.9%; with IGROV1 ovarian, -9.15% (active); in the assay on OVCAR-3 ovarian, 24.6%; in the assay with HS 578T breast it was 11.3%. The growth with NCI/ADR-RES ovarian is 49.3%.
For the compound `CS(=O)(=O)Nc1cc(-c2cc3ncc(C#N)c(Nc4ccc(Oc5ccccc5)c(Cl)c4)c3s2)cnc1Cl`, the growth in the assay on EKVX NSCLC was 58.1%; with SN12C renal, 45.7%; in the assay with UO-31 renal, 22.6%; in the assay on TK-10 renal it was 45.4%; in the assay on ACHN renal it was 39.2%; with CAKI-1 renal, 19.4%. Also, the growth in the assay with A498 renal was -15.2% (active); in the assay with CCRF-CEM leukemia, 38.3%; in the assay on MOLT-4 leukemia, 36.9%; with SR leukemia, 20.5%; in the assay on RPMI-8226 leukemia, 62.7%; in the assay on OVCAR-8 ovarian, 50.6%. The growth in the assay on OVCAR-5 ovarian was 75.9%; in the assay on OVCAR-4 ovarian, 57.6%; in the assay with SK-OV-3 ovarian, 43.4%; in the assay with IGROV1 ovarian it was 11%; in the assay on OVCAR-3 ovarian, 50.7%; in the assay on NCI/ADR-RES ovarian, 72.2%.
As to `CCCCCc1c(C)[nH]c(/C=C2\N=C(c3ccc[nH]3)C=C2CC)c1C`, the growth is -90.3% (active) in the assay with EKVX NSCLC; -89.9% (active) in the assay with SN12C renal; -85.8% (active) with UO-31 renal; -88.9% (active) with TK-10 renal; -94.7% (active) in the assay on ACHN renal; -82.1% (active) in the assay on CAKI-1 renal. Further, the growth in the assay with A498 renal is -90.8% (active); in the assay on CCRF-CEM leukemia it was -58.3% (active); in the assay on MOLT-4 leukemia, -58.8% (active); in the assay on RPMI-8226 leukemia, -63.7% (active); in the assay with OVCAR-8 ovarian it was -65.2% (active); in the assay with OVCAR-5 ovarian, -95.5% (active). The growth with OVCAR-4 ovarian was -89.8% (active); with SK-OV-3 ovarian, -95.5% (active); in the assay with IGROV1 ovarian, -63.3% (active); in the assay with OVCAR-3 ovarian it was -97.5% (active); with HS 578T breast it was -27.5% (active); in the assay on NCI/ADR-RES ovarian, -78.8% (active).
As to `COc1cc(Nc2ccnc3ccc(Br)cc23)cc(OC)c1OC`, the growth in the assay on EKVX NSCLC is 53.4%; with SN12C renal it was 41.5%; in the assay with UO-31 renal it was 40.2%; with TK-10 renal it was 56.8%; in the assay on ACHN renal it was 37.6%; with CAKI-1 renal, 31.9%. In addition, the growth with A498 renal was -7.03% (active); in the assay on CCRF-CEM leukemia, 32.8%; in the assay on MOLT-4 leukemia it was 32.1%; in the assay with SR leukemia it was 15.7%; with RPMI-8226 leukemia, 30.4%; in the assay with OVCAR-8 ovarian it was 36.6%. For the same compound, the growth in the assay with OVCAR-5 ovarian is 51.6%; with OVCAR-4 ovarian it was 62.5%; in the assay with SK-OV-3 ovarian, 36.6%; in the assay on IGROV1 ovarian, 38.2%; in the assay with OVCAR-3 ovarian it was 29.8%; in the assay on NCI/ADR-RES ovarian it was 12.8%.
